Only a selection was taken, and hits are over-represented in it overall.
LmPK inh: blocks Leishmania mexicana pyruvate kinase activity; purified LmPK, Kinase-Glo ATP luminescence, 1 h; Potency, µM (series often up to 57.5 µM), actives largely listed as inhibitors; actives 0.37% (n = 290,000); active = well fitted curve in the direction sought with a large enough effect; inconclusive = small, poorly fitted or top-dose-only effect, or another doubt; inactive = no such curve, though single readings can be large; an effect the other way counts as inactive or inconclusive
Target sequence (Q27686 whole entry, looked up): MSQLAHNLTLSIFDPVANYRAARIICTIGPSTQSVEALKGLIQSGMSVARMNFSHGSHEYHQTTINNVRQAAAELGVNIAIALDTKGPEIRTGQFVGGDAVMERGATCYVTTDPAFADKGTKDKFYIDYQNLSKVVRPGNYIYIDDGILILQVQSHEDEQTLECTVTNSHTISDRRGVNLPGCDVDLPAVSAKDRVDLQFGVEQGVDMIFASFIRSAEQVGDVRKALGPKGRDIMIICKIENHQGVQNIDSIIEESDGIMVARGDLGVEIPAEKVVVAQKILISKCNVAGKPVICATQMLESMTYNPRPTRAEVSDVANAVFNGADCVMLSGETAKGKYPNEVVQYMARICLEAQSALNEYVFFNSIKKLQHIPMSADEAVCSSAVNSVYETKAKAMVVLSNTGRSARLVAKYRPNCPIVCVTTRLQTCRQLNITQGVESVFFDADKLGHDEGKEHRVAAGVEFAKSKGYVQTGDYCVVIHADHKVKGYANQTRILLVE
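Kinase-Glo luminescence read after 1 h RT reaction of 0.1 nM LmPK with 0.5 mM PEP and 0.1 mM ADP. Activity scaled between uninhibited and enzyme-free controls.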
TbPYK inhibitor: blocks Trypanosoma brucei pyruvate kinase; Q57TT1; TbPYK enzyme, Kinase-Glo Plus ATP luminescence, 45 min; Potency, µM (top dose mostly 76.8 µM), usual class: inhibitors; actives 0.12% (n = 410,000); AID 624173; active = well fitted curve in the direction sought with a large enough effect; inconclusive = small, poorly fitted or top-dose-only effect, or another doubt; inactive = no such curve, though single readings can be large; an effect the other way counts as inactive or inconclusive; also: nearly all actives have a fitted effect of over 50% in size
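In this concentration-response screen, enzyme-free wells defined baseline while DMSO plates tracked drift. Each reaction combined TbPYK, substrate, compound and 130 uM ADP for 45 min at room temperature. Kinase-Glo Plus luminescence gave the signal.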
CHX counter: counter-screen hit for Shiga toxin inhibitors, cycloheximide. cell reporter, cycloheximide protein synthesis inhibition counterscreen. max response, %. AID 2314. actives 12% (n = 300,000); in the data active = max response mostly above about 13%, no sharp cut-off; inactive = mostly below about 14%; also: read at 38.3 µM for the half of the compounds with a filed dose
SARS PLP yeast: SARS-CoV PLP inhibition in yeast; S. cerevisiae expressing SARS-CoV PLpro, growth rescue; Potency, µM (titrated, usually from 32.9 µM), usual class: activators; actives 0.19% (n = 330,000); AID 485353; also: nearly all actives have a fitted effect of over 55% in size
Shiga toxin inh: blocks Shiga toxin action in Vero cells; Vero cells, Shiga toxin protein synthesis inhibition reporter; inhibition, % at 38.7 µM; actives 9.2% (n = 290,000); AID 2315; in the data active = inhibition mostly above about 28%, no sharp cut-off; inactive = mostly below about 43%
NS1 function inh: inhibitors of influenza NS1 protein function. actives 0.4% (n = 270,000). Potency, µM (highest dose often 46.1 µM); also: actives are rising curves; nearly all actives have a fitted effect of over 50% in size
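Compounds were scored for reversing the slow growth caused by influenza A NS1 in S. cerevisiae, measured by optical density at 600 nm. Assay medium contained 2% galactose at pH 6.0; NS1-free yeast of the same strain were the positive control.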
Numbers stand for hits; - = inactive; ? = inconclusive; . = not tested or not shown. Unless noted, calls follow the shape of the full dose curve.

SMILES	LmPK inh	TbPYK inhibitor	CHX counter	SARS PLP yeast	Shiga toxin inh	NS1 function inh
COC(=O)c1ccccc1NC(=O)Cn1c(=O)n(Cc2ccc(C(=O)NCc3ccc4c(c3)OCO4)cc2)c(=O)c2ccccc21	.	-	.	.	.	.
COc1ccc(OCc2nc3ccccc3[nH]2)cc1	18µM	-	-	-	152	-
Cc1cc(C)n2nc(CC#N)c(C#N)c2n1	-	-	-	-	-	.
COc1ccc(CN=C(C)c2c(C(F)(F)F)[nH]n(-c3nc4ccccc4s3)c2=O)cc1	-	-	42	-	122	-
CNC(=S)N/N=C/c1ccc2c(c1)OCCO2	-	-	36.4	-	72.7	?
N#Cc1ccc(NC(=O)Nc2ccccc2Br)c2n[nH]nc12	.	-	.	.	.	.
Cc1ccc(S(=O)(=O)Nc2ccccc2C=O)cc1	.	.	.	.	.	-
CN1CCN(c2ccc(-c3ccnn3C(=O)Nc3cccc(C(F)(F)F)c3)cc2)CC1	-	-	43	-	-	-
Cc1ccc(C(=O)Nc2cccc(N(C)S(C)(=O)=O)c2)cc1S(=O)(=O)Nc1ccccc1	-	-	-	-	-	-
O=c1[nH]c2cc3c(cc2cc1CN(CC1CCCO1)S(=O)(=O)c1ccc(Cl)cc1)OCCO3 (centres undefined)	-	-	67.0	-	182.6	-
COc1ccccc1N1CCN(C(=O)c2ccc(CS(=O)(=O)c3ccccc3OC)o2)CC1	-	-	15	-	-	-
COc1cc(/C=C(/C#N)c2nc3ccccc3[nH]2)ccc1OCc1ccc(C(=O)O)o1	-	-	-	-	-	-
O=C(NCc1ccccn1)Nc1ccccc1C(F)(F)F	-	-	14.5	-	-	-
CCN(c1ccc(C)cc1C)S(=O)(=O)c1nnc(NC(=O)c2ccc(F)cc2)s1	.	-	.	.	.	.
COC(=O)[C@@]12CCCN1[C@H](c1ccc(-c3ccc(C(C)=O)cc3)c(OC)c1)[C@H]1C(=O)N(C)C(=O)[C@H]12	.	-	.	-	.	.
O=C(NC(=S)Nc1ccc(Cc2ccncc2)cc1)c1ccc(F)cc1	-	-	18	-	-	.
Cc1cc(N/N=C/c2ccccc2)nc(N)n1	-	-	20	-	50	-
COc1ccc(CNC(=O)CCCn2ncn3c(cc4occc43)c2=O)cc1	-	-	-	-	-	-
COCCN1Cc2c(sc(C)c2C)N(C(=O)c2ccccc2)C1	-	-	26.4	-	71.7	?
COc1ccc(C(=O)NC2=NCCS2)cc1	-	-	73	-	68	-
COc1ccccc1N1CCN(C(=O)C(=O)c2c(C)[nH]c3ccccc23)CC1	-	-	-	-	-	-
Cc1ccc(-n2c(SCC(=O)NC3CCS(=O)(=O)C3)nc3ccccc3c2=O)cc1C (centres undefined)	.	-	.	-	.	.
CC1(C(=O)NS(=O)(=O)c2cccc(OC(F)F)c2)CCN1C(=O)Cc1cccs1 (centres undefined)	.	-	.	.	.	.
COc1cc2c(c3oc(-c4ccccc4)cc(=O)c13)C=CC(C)(C)O2	-	-	25.0	-	37.1	-
CSCCNC(=O)c1ccc(OC2CCN(CCc3ccccc3)CC2)cc1	-	-	14.6	-	-	-
SMILES	LmPK inh	TbPYK inhibitor	CHX counter	SARS PLP yeast	Shiga toxin inh	NS1 function inh
CC(Oc1ccccc1Cl)C(=O)Nc1ccccc1C(=O)N1CCOCC1 (centres undefined)	-	-	-	-	-	-
CCOC(=O)Nc1cccc(Cl)c1C	-	-	-	-	-	-
COCc1c(C(=O)NCC(c2ccco2)N2CCCC2)oc2ccccc12 (centres undefined)	.	-	.	.	.	.
Cc1ccc(-c2cc(-c3ccc(C)cc3O)[nH]n2)cc1	-	-	41	-	51	-
C=CCc1ccc(OCCn2nnc3ccccc32)c(OC)c1	-	-	50	-	53	-
Cn1c(Cc2cccs2)nnc1SCc1nc2ccccc2[nH]1	-	-	-	-	-	-
C/C(=N/NC(=O)CCc1ccccc1)c1ccc2c(c1)OCO2	-	-	-	-	-	-
S=C(NCc1ccc(Cl)cc1)Nc1ccc(Cl)cc1Cl	-	-	-	-	-	-

Screening results (PubChem)
